# Bioassay records deposited in PubChem BioAssay by National Center for Advancing Translational Sciences (NCATS).
# Only some compounds are listed: those with a hit (about 19% of all), similar ones and a draw of the others.
# DT40 TDP1 CPT: qHTS for Inhibitors of human tyrosyl-DNA phosphodiesterase 1 (TDP1): qHTS in cells in presence of CPT; chicken DT40 Tdp1-/-;hTDP1 cells + 20 nM CPT, ATP luminescence, 48 h; Potency, µM (series often up to 46.2 µM), usual class: inhibitors; 420,000 tested, 12% active; AID 686979, 2013; note: nearly all actives have a fitted effect of over 55% in size
#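 Chicken DT40 Tdp1-/- cells complemented with human TDP1, 400 cells/well, exposed to compounds plus 20 nM camptothecin for at least 48 h at 37 C; viability read as ATP content by CellTiter-Glo luminescence.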
# TDP1 cell noCPT: qHTS for Inhibitors of human tyrosyl-DNA phosphodiesterase 1 (TDP1): qHTS in cells in absence of CPT; DT40 Tdp1-/- hTDP1 cells, no CPT, ATP luminescence, 48 h; Potency, µM (titrated, usually from 46.2 µM), actives largely listed as inhibitors; 420,000 tested, 15% active; AID 686978, 2013; note: nearly all actives have a fitted effect of over 55% in size
#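 Compound effects on proliferation are scored in DT40 Tdp1-/-;hTDP1 cells in the absence of CPT. ATP levels (CellTiter-Glo luminescence) are recorded after a ≥48 hr, 37 °C incubation.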
# uPA surface inh: qHTS for Inhibitors of Cell Surface uPA Generation. cell surface uPA generation assay, qHTS. AID 540303, 2011. 330,000 tested, 0.31% active. Potency, µM (titrated, usually from 38.3 µM), hits mostly inhibitors; active = well fitted inhibition curve with a large enough effect; inconclusive = small, poorly fitted or top-dose-only effect; inactive = no such curve, though single readings can be large or run the other way; tested in mouse RAW 264.7 cells; note: nearly all actives have a fitted effect of over 55% in size
# IL1B secr inh: qHTS for Inhibitors of Inflammasome Signaling: IL-1-beta AlphaLISA Primary Screen. THP-1 LPS/ATP IL-1B secretion, AlphaLISA, 16 h; active compounds read low. activity change, % at 57.5 µM. 360,000 tested, 4.7% active; in the data active = activity change below about -50%; inconclusive = mostly about -30% to -49%
#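 Secreted IL-1B measured by AlphaLISA bead assay after 16 h compound exposure of THP-1 cells; compounds (final up to 57.5 uM) added 1 h before LPS (250 ng/mL) and ATP (1.25 mM) stimulation; lower signal means less secretion.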
# HT1080 IDH1KD tx: qHTS for induction of synthetic lethality in tumor cells producing 2HG: qHTS for the HT-1080-IDH1KD cell line | AID 686971, 2013 | 360,000 tested, 2% active | HT-1080 IDH1 knockdown viability, ATP luminescence, 48 h | Potency, µM (top dose mostly 46.1 µM), actives largely listed as cytotoxic
#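 Knockdown cells (IDH1KD HT-1080) received compounds 2 h after plating at 750 cells/well and were kept 48 h at 37 °C in 5% FBS RPMI. A CellTiter-Glo luminescence read gave % activity for curve fitting.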
# HT1080-NT tox: qHTS for induction of synthetic lethality in tumor cells producing 2HG: qHTS for the HT-1080-NT fibrosarcoma cell line; HT-1080-NT fibrosarcoma viability, CellTiter-Glo ATP luminescence, 48 h; Potency, µM (top dose mostly 46.1 µM), most hits filed as cytotoxic; 360,000 tested, 1.6% active;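 note: NT is the 2HG producing partner of a matched IDH1 knockdown line; nearly all actives have a fitted effect of over 55% in size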
#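 Read-out is CellTiter-Glo luminescence after 10 minutes at room temperature, following 48 hours' compound treatment of HT-1080-NT cells (750 cells/well, RPMI, 5% FBS, 37 degrees C).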
# A number is an active result; i = inactive; ? = inconclusive; nt = no result shown. Unless noted, calls come from the whole dose curve; as a rule, active = well fitted curve in the direction sought with a large enough effect; inconclusive = small, poorly fitted or top-dose-only effect, or another doubt; inactive = no such curve, though single readings can be large; an effect the other way counts as inactive or inconclusive.
SMILES,DT40 TDP1 CPT,TDP1 cell noCPT,uPA surface inh,IL1B secr inh,HT1080 IDH1KD tx,HT1080-NT tox
CCCCCCNCc1c(F)cccc1Cl,i,i,i,i,i,i
CC1Cc2ccccc2N1C(=O)C1CCCN(S(=O)(=O)c2cccc3cccnc23)C1 (configuration not stated),13µM,13µM,?,i,i,i
CSc1nc(=NC(C)=O)ss1,?,35µM,i,i,i,i
COCCNC(=O)NC1(C(F)(F)F)Oc2ccc(Cl)cc2O1 (configuration not stated),18.4µM,13µM,i,i,?,?
Cc1cccc(CN2CCN(C3CN(Cc4ccc([N+](=O)[O-])cc4)S(=O)(=O)C3)CC2)c1 (configuration not stated),16.4µM,23.1µM,nt,i,?,i
c1cc(-c2ccc(N3CCOCC3)cc2)n2cnnc2c1,i,?,nt,i,i,i
C[C@H]1CN([C@@H](C)CO)C(=O)c2cccc(NS(=O)(=O)c3cn(C)cn3)c2O[C@H]1CN(C)S(C)(=O)=O,i,i,i,i,i,i
CC(C)OC(=O)CSc1nc(N)c(C#N)cc1C#N,i,?,i,i,i,i
C/C(=N\NC(=O)c1ccc([N+](=O)[O-])c(C)c1)c1ccccc1Cl,?,21µM,i,-70,i,i
c1ccc2c(c1)CCCN2c1nc2ccccc2n2cnnc12,?,?,i,i,i,i
CCN(CC)C(=O)Cn1c(=O)n(-c2ccc(Cl)c(Cl)c2)c(=O)c2c(C)c(C(=O)N(CC)CC)sc21,i,i,nt,nt,nt,nt
COC(=O)c1ccc(CN2C(=O)C(C)N(C(=O)c3c(F)cccc3F)c3ccccc32)cc1 (configuration not stated),15µM,8.2µM,i,i,i,i
CCOC(=O)N1CCN(C(=O)C[C@@H]2C[C@@]3(C(=O)OC)CCCCC=C3N(Cc3cccc4ccccc34)C2=O)CC1,?,21µM,nt,i,i,i
COc1ccc(-c2noc(-c3ccc(NCc4cccnc4)c([N+](=O)[O-])c3)n2)cc1,?,i,nt,nt,nt,nt
O=C1CCCC2=C1C1(CCCCC1)N=C(Nc1nc3ccccc3o1)N2,?,13µM,i,i,i,i
Oc1ccccc1/C=N/NC(=S)NC1CC2CCC1C2 (configuration not stated),?,?,i,-78,?,21µM
Cc1cc(C)cc(N2C(=O)CC(Sc3ncn[nH]3)C2=O)c1 (configuration not stated),2.6µM,1.5µM,i,i,i,i
CCCc1nc(SCC(=O)NCC2CCCO2)c2c(=O)n(C)c(=O)n(C)c2n1 (configuration not stated),i,i,i,i,i,i
CCC(O)CNC(=O)CCc1nnc(C2(c3ccc(Cl)cc3)CCC2)o1 (configuration not stated),i,i,i,i,i,i
Cc1cc(C)cc(Cn2cc(CN3CC(N4CCN(CCO)CC4)CS3(=O)=O)nn2)c1 (configuration not stated),i,i,nt,i,i,i
Cc1ccc(C(=O)Nc2c(C)nc3ccccn3c2=O)cc1,i,i,nt,nt,nt,nt
CC1(C(=O)NS(=O)(=O)c2ccccc2)CCN1C(=O)C1(c2ccc(Cl)cc2)CC1 (configuration not stated),?,i,nt,i,i,i
COCCNc1ncnc2c1ncn2[C@H]1CN(Cc2ccco2)C[C@@H](CO)O1,i,?,nt,i,i,i
Cc1ccc(OCC(=O)Nc2cc(S(=O)(=O)N3CCOCC3)ccc2N2CCCC2)cc1,i,?,i,i,i,i
COc1ccccc1N1CCN(c2ncnc3c2cnn3-c2ccc(C)cc2)CC1,i,i,nt,nt,nt,nt
SMILES,DT40 TDP1 CPT,TDP1 cell noCPT,uPA surface inh,IL1B secr inh,HT1080 IDH1KD tx,HT1080-NT tox
C=CCN1C(=O)C(O)(CC(=O)c2ccc(-n3cccc3)cc2)c2ccccc21 (configuration not stated),?,?,i,i,i,i
COc1ccc(-c2n[nH]c(=S)n2-c2ccc(C)cc2)cc1,?,?,i,i,i,i
CCCCCC(=O)N1CCN(c2ccc(C(C)=O)cc2F)CC1,15µM,21µM,i,i,i,i
CCCCSc1ncnc2c1ncn2C1CCCCO1 (configuration not stated),i,?,i,i,i,i
Cc1ccc([N+](=O)[O-])cc1NCC(=O)NN,i,i,i,i,i,i
S=c1[nH]nc(SCc2ccccc2)c2[nH]cnc12,?,4.6µM,i,i,i,i
O=c1[nH]c(COc2ccc(Br)cc2Cl)nc2ccccc12,21µM,?,i,i,i,i
CC1=C(C#N)C(C)(C)C(C#N)=C(C)N1,i,?,nt,i,i,i
COc1cccc(CNC(=O)[C@@H]2CCCN2C(=O)[C@H]2CCCCN2C(=O)OC(C)(C)C)c1,i,i,nt,i,i,i
O=C(C=Cc1ccccn1)c1ccccc1,3.3µM,2.9µM,i,-98,10µM,?
CC(C)c1onc(C(=O)NC2CCCCC2)c1[N+](=O)[O-],20.6µM,20.6µM,i,i,?,i
COc1ccc(N=C2SC(C(N)=O)CC(=O)N2CCc2ccc(OC)c(OC)c2)cc1 (configuration not stated),i,i,i,i,i,i
COc1ccc(-c2nn(-c3ccccc3)cc2C(=O)n2nnc3ccccc32)cc1,21µM,i,i,i,i,i
CCOC(=O)C1CCN(C(=O)c2ccc3c(=O)n4nc(Nc5ccccc5OC)sc4nc3c2)CC1,25.9µM,20.6µM,nt,-52.2,i,i
COc1cccc2sc(=NC(=O)CCS(=O)(=O)c3ccc(C)cc3)n(C)c12,?,21µM,i,i,i,i
COc1ccc(CCN2C(=O)CSC2=Nc2ccc(C(C)C)cc2)cc1OC,15µM,9.2µM,i,nt,5.8µM,?
Clc1ncc(CN2CCN(Cc3ccccc3)CC2)s1,i,i,i,i,i,i
O=C(Nc1ccc(S(=O)(=O)N2CCOCC2)cc1)c1ccc(F)cc1,i,i,i,i,i,i
O=C(CCNc1cccc(F)c1)c1cc2ccccc2o1,16µM,15µM,i,i,i,i
O=C(Nc1ccc(N2CCOCC2)c(S(=O)(=O)Nc2ccccc2Cl)c1)c1ccccc1,?,?,i,i,i,i
CCCCOc1ccc(CSC(=N)N)cc1Cl,15µM,18µM,i,-101,15µM,18µM
Cc1cc(OI)c(C(C)C)cc1-c1cc(C(C)C)c(OI)cc1C,?,i,nt,nt,nt,nt
Cc1ccc(NC(=O)c2nc[nH]c2C(=O)Nc2ccccc2F)cc1,?,?,nt,i,i,?
